Measurements: PubChem BioAssay
A number with no mark means an inactive call. For part of these data: Entries with a potency or affinity are not part of this list. Activity calls are given as the source filed them. Unless noted, the rule behind the calls is not given here.

Experiments:
[1] = antimalarial activity against Dd2 strain (AID 2302;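 active = growth inhibition above 50% at the single 2 µM test dose, taken to imply half-maximal potency below 2 µM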;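 note: 0% = DMSO untreated growth and 100% = chloroquine plus artemisinin killed control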); conditions: P. falciparum Dd2 in RBCs, LDH growth readout, 72 h; at 2 µM; active compounds read high
[2] = HepG2 cytotoxicity, primary screen, cytotoxicity control for P. falciparum antimalarial project, cell-based, ATP luminescence (AID 2303;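 active = inhibition above 50%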;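 note: 0% = DMSO wells and 100% = digitonin-killed cells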); conditions: HepG2 viability, 24-48 h, at 10 µM, active compounds read high
[3] = target: L-lactate dehydrogenase (Plasmodium falciparum (isolate CDC / Honduras)) (UniProt Q27743); test: PfLDH activity inhibition – cell lysate, 3D7 strain, counter-screen for P. falciparum growth inhibition project (AID 2304);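 note: 0% = vehicle and 100% = reference inhibitor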; conditions: P. falciparum 3D7 crude extract, LDH APAD/NBT absorbance; at 2 µM; active compounds read high
[4] = inhibition of 3D7 malaria parasite growth – strain 3D7 (AID 2306);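 note: 0% = DMSO wells and 100% = chloroquine plus artemisinin control wells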; conditions: P. falciparum 3D7 erythrocytic growth, LDH absorbance, 72 h; at 2 µM; active compounds read high
[5] = target: Calcium-dependent protein kinase 1 (Plasmodium falciparum (isolate 3D7)) (UniProt P62344); test: PfCDPK1 kinase inhibitors, biochemical, TCAMS library (AID 1159585; cut-off not given, nearly all actives have IC50 up to about 0.98 µM;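 note: inhibitors leave more ATP so luminescence rises with inhibition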); conditions: recombinant PfCDPK1, Kinase-Glo ATP depletion luminescence
[6] = target: Plasmodium falciparum protein kinase 6 (PK6, PF3D7_1337100) (UniProt Q8IDW1); test: PfPK6 kinase inhibitors, biochemical, TCAMS library (AID 1159586); conditions: recombinant PfPK6, Kinase-Glo ATP depletion luminescence
[7] = target: Protein kinase 7 (PK7), Plasmodium falciparum 3D7 (PF3D7_0213400) (UniProt Q7YTF7); test: inhibition of Plasmodium PK7 catalytic activity – biochemical, TCAMS antimalarial set, Kinase-Glo luminescence (AID 1159587); conditions: recombinant PfPK7, Kinase-Glo ATP depletion luminescence
[8] = target: Calcium-dependent protein kinase 4 (Plasmodium falciparum (isolate 3D7)) (UniProt Q8IBS5); test: PfCDPK4 kinase inhibitors, biochemical, TCAMS library (AID 1159588; cut-off not given, nearly all actives have IC50 up to about 0.91 µM); conditions: recombinant PfCDPK4, Kinase-Glo ATP depletion luminescence
Calcium-dependent protein kinase 4 (Plasmodium falciparum (isolate 3D7)), sequence (Q8IBS5 whole entry, looked up): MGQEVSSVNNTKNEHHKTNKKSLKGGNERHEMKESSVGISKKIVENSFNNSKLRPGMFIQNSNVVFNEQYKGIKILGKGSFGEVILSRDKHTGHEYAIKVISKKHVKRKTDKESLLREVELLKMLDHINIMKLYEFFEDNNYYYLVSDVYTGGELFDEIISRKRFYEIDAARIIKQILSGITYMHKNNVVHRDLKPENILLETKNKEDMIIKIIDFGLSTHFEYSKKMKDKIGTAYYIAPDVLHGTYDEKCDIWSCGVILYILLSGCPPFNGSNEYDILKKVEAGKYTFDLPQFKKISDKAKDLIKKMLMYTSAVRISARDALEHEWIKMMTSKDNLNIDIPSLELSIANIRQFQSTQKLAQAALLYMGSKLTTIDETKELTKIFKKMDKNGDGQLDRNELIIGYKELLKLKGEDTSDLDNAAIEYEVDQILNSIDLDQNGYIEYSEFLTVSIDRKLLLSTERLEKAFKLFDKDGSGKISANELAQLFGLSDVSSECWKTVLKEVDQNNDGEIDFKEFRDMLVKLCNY

L-lactate dehydrogenase (Plasmodium falciparum (isolate CDC / Honduras)), sequence (Q27743 whole entry, looked up): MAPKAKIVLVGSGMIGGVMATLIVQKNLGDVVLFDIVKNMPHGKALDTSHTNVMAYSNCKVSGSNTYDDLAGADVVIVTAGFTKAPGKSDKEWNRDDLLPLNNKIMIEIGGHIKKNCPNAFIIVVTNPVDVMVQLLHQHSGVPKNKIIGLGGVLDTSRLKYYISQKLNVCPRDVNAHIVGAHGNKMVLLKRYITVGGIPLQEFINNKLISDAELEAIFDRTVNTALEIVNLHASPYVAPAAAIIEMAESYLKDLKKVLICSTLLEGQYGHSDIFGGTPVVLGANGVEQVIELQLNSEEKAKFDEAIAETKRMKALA
Plasmodium falciparum protein kinase 6 (PK6, PF3D7_1337100), sequence (Q8IDW1 1-305): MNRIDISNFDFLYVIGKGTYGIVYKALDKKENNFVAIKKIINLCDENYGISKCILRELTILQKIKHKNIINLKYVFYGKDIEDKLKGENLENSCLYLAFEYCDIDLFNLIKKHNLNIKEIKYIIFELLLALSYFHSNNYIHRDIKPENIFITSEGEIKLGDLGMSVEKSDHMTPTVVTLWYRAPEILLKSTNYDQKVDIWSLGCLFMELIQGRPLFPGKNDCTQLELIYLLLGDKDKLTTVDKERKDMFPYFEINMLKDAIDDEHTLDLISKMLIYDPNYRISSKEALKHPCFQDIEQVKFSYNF
Protein kinase 7 (PK7), Plasmodium falciparum 3D7 (PF3D7_0213400), sequence (Q7YTF7 1-343): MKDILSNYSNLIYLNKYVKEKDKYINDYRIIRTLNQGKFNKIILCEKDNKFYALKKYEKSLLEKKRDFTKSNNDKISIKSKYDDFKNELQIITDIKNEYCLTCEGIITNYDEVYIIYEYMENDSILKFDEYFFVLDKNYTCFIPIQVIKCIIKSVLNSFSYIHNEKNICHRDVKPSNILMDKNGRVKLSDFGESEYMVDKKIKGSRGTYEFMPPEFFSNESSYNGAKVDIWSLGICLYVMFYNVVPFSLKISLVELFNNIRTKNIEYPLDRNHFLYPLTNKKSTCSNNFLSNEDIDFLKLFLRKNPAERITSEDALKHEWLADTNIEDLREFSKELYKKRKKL
Calcium-dependent protein kinase 1 (Plasmodium falciparum (isolate 3D7)), sequence (P62344 whole entry, looked up): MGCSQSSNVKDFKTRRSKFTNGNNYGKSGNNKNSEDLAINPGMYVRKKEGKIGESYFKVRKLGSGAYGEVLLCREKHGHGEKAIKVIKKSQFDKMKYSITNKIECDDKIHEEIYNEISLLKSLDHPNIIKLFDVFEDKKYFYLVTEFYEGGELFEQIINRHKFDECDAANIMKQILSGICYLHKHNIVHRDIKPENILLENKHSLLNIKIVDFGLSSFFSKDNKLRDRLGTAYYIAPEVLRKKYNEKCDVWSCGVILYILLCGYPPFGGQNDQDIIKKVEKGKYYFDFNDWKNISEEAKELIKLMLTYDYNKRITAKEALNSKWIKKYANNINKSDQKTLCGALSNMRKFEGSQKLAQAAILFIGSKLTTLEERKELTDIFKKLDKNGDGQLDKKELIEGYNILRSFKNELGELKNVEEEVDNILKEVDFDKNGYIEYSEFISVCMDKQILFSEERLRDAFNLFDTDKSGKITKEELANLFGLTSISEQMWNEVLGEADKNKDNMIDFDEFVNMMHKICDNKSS

SMILES	growth inhibition [1]	inhibition [2] [%]	inhibition [3] [%]	growth inhibition [4]	outcome [5]	outcome [6]	outcome [7]	outcome [8]
Cc1ccc(O)c(C(=O)c2cc(C(=O)Nc3ccccc3C)c(=O)n(-c3ccccc3C)c2)c1	81% (active)	-15	-8	98% (active)	inactive	inactive	inactive	inactive
Oc1cc(Nc2ccnc3cc(-c4cccc(CN5CCCCC5)c4)ccc23)c(F)cc1Cl	101% (active)	21	-3	101% (active)	inactive	inactive	inactive	inactive
Cc1ccc(CNC(=O)c2cc3c(=O)n4ccccc4nc3n(CCCN3CCOCC3)c2=N)cc1	5%	21	-3	92% (active)	inactive	inactive	inactive	inactive
